# Data reported in PubChem BioAssay (NCATS).
# Records with an inconclusive call do not appear. Values without a mark were called inactive. The source made the active and inactive calls. The call rests on the fitted dose curve; in most records, active means well fitted inhibition curve with a large enough effect; inconclusive means small, poorly fitted or top-dose-only effect; inactive means flat fitted curve, though single readings scatter.
# Molecular target: Ubiquitin carboxyl-terminal hydrolase 1 (Homo sapiens) (UniProt O94782)
# Experiment: Inhibitors of USP1/UAF1: Pilot qHTS (AID 504865);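 further: rhodamine fluorescence freed from ubiquitin-rhodamine substrate followed over time; top concentration of the series differs between compounds; nearly all actives have a fitted effect of over 35% in size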
# Settings: purified USP1/UAF1, Ub-rhodamine cleavage fluorescence; series mostly up to 114 µM; activity change, negative = inhibition: at the top concentration
# Description: Deubiquitinating enzymes (DUBs) are a class of enzymes that can cleave isopeptide bond formed between the C-terminal carboxylate of ubiquitin and a lysine side-chain amino group on the target protein. Among them, ubiquitin specific proteases (USPs) constitute the largest DUB family. Human USPs are emerging as promising targets for pharmacological intervention because of their connection to a number of human diseases, including prostate, colon and breast cancer (1, 2), pediatric acute lymphoblastic leukemia (3), and familial cylindromatosis (4). The advantage of inhibiting USPs lies in the potential specificity of therapeutic intervention that can lead to better efficacy and reduce nonspecific side effects.
# In a collaboration between the University of Delaware and the NIH Chemical Genomics Center, a high-throughput screen assay was developed to screen for USP1/UAF1 inhibitors. This miniaturized assay has a fluorescent read-out and is used to screen the NIH Molecular Libraries Small Molecule Repository (MLSMR) in order to identify a small molecule that inhibits USP1.
# NIH Chemical Genomics Center [NCGC]
# NIH Molecular Libraries Probe Centers Network [MLPCN]
# Assay Submitter (PI): Zhihao Zhuang, University of Delaware
# 1. Priolo, C., et al. (2006) The isopeptidase USP2a protects human prostate cancer from apoptosis. Cancer Res 66, 8625-8632
# 2. Popov, N., et al. (2007) The ubiquitin-specific protease USP28 is required for MYC stability. Nat Cell Biol 9, 765-774
# 3. De Pitta, C., et al. (2005) A leukemia-enriched cDNA microarray platform identifies new transcripts with relevance to the biology of pediatric acute lymphoblastic leukemia. Haematologica 90, 890-898
# 4. Kovalenko, A., et al. (2003) The tumour suppressor CYLD negatively regulates NF-kappaB signalling by deubiquitination. Nature 424, 801-805
# 3 microliters of reagents (buffer in columns 3 and 4 as negative control and 1nM USP1/UAF1 complex in columns 1, 2, and 5-48) are dispensed into Greiner black solid bottom 1536-well assay plates. Compounds are then transferred via Kalypsys pin tool equipped with 1536-pin array (10nl slotted pins, V&P Scientific, San Diego, CA). Following an incubation step of 15 min at room temperature, 1ul of Ub-Rho substrate (150nM final concentration) is added to initiate the reaction. The plates are immediately centrifuged at 1000 rpm for 15 seconds, and subsequently transferred to a ViewLux high-throughput CCD imager (PerkinElmer) wherein kinetic measurements of fluorescence are acquired using 480 nm excitation/540 nm emission filter set (6 reads every 60 seconds, see Table 1). All reagents are diluted in an assay buffer consisting of 50mM HEPES (pH 7.8), 0.5mM EDTA, 0.1 mg/ml BSA, 1mM TCEP, and 0.01% Tween-20.
# On the % scale 0 is the no-effect control and ±100 the full control effect.
# Sequence of Ubiquitin carboxyl-terminal hydrolase 1 (Homo sapiens) (O94782 whole entry, looked up): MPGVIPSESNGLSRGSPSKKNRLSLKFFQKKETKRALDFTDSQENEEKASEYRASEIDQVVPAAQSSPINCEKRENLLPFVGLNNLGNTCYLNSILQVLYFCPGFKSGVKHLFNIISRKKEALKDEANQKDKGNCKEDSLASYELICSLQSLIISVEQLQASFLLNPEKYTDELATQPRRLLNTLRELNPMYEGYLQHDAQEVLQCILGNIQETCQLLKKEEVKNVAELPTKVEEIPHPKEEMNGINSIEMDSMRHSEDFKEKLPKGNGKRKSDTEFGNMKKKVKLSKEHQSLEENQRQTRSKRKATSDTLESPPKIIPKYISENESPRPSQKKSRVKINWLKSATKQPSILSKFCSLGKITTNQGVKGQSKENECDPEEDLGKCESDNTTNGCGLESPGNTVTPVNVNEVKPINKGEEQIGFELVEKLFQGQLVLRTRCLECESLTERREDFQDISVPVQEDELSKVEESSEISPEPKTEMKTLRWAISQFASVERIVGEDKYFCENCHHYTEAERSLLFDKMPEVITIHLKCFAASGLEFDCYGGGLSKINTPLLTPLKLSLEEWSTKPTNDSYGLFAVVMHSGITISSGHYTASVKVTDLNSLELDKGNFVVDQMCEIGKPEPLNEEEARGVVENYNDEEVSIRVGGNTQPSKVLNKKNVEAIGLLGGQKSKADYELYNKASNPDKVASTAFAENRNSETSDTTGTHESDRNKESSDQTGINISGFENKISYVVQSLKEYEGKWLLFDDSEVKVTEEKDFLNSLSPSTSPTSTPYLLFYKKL
Compound,"activity change, negative = inhibition",Potency
COc1cc2c(cc1O)C[C@H]1c3c(cc(O)c(OC)c3-2)CCN1C,-3.29% [at 54.9 µM],–
C/C=C/c1ccc2c(c1)OCO2,–,inactive
CCN1C[C@@]2(COC(=O)c3ccccc3N3C(=O)CC(C)C3=O)CC[C@H](OC)[C@]34C5C[C@@H]6[C@@H](OC)C[C@@](O)(C5[C@H]6OC)[C@@](O)(C13)[C@@H](OC)C24 (stereo not given in full),-8.61%,–
C[C@]12CCC3C(CC[C@]4(O)CC(O)CC[C@@]34C=O)[C@]1(O)CCC2C1=CC(=O)OC1 (stereo not given in full),-6.55%,–
CNC(=O)Oc1cccc2c1OC(C)(C)C2,-7.36%,–
O=c1ccc2cc(O[C@H]3OC(CO)C(O)C(O)C3O)c(O)cc2o1 (stereo not given in full),–,inactive
COc1cc(C(=O)OC2C[C@H]3CC[C@@H](C2)N3C)ccc1O (stereo not given in full),-9.97% [at 54.9 µM],–
CNC(=O)CSP(=S)(OC)OC,-9.61%,–
CC(C)(C)C(=O)C(Oc1ccc(Cl)cc1)n1cncn1 (stereo not given),-13%,–
CC1CC2CC(=O)C3CCCN4CCCC2[C@]34C1 (stereo not given in full),-8.19%,–
COc1cc(CNC(=O)CCCC/C=C/C(C)C)ccc1O,-14.2%,–
CN1[C@@H]2CC[C@H]1CC(O)C2 (stereo not given in full),4.36% [at 54.9 µM],–
C[C@@H]1O[C@H](O[C@@H]2CC[C@@]3(C=O)[C@H]4CC[C@@]5(C)[C@@H](C6=CC(=O)OC6)CC[C@@]5(O)[C@@H]4CC[C@]3(O)C2)C[C@H](O)[C@@H]1O,8.22% [at 54.9 µM],–
CC[C@@H]1[C@@H]2C[C@H]3[C@H]4N(C)c5ccccc5[C@@]45C[C@@H]([C@@H]2[C@@H]5O)N3[C@H]1O,8.26% [at 54.9 µM],–
O=C(NC(=O)c1ccccc1Cl)Nc1ccc(OC(F)(F)F)cc1,-3.33%,–
CC(C)OC(=O)Nc1cccc(Cl)c1,-13.2%,–
CC1CC(O)[C@]2(O)[C@]13CC(=O)OC[C@@]2(C)[C@@](C)(O)C(=O)C3 (stereo not given in full),-5.66%,–
CN[C@@H](C)[C@H]1CC[C@@H](N)[C@@H](O[C@@H]2[C@@H](O)[C@@H](O[C@H]3OC[C@@](C)(O)[C@@H](NC)[C@@H]3O)[C@H](N)C[C@@H]2N)O1 (tested in a mixture with another compound),-11.2% [at 54.9 µM],–
C[C@@]12CC(=O)[C@H]3[C@@H](CCC4=CC(=O)CC[C@]43C)[C@H]1CCC2=O,16.5% [at 54.9 µM],–
NC(=O)c1ccc(N)nc1,-7.12%,–

Compound,"activity change, negative = inhibition",Potency
CC(=O)OC1C2C(OC(=O)Cc3ccccc3)C(C)CC2(OC(C)=O)C(=O)/C(C)=C/C2C(CC[C@@]13CO3)C2(C)C (stereo not given in full),-9.28%,–
COC1=CC2C3Cc4ccc(OC)c(O)c4[C@]2(CCN3C)CC1=O (stereo not given in full),-4.45%,–
NNCc1ccccc1,-10.2%,–
CC(C)(C#N)O[C@H]1OC(CO)C(O)C(O)C1O (stereo not given in full),-10.4%,–
C[C@@]12CC[C@H](O)C[C@@H]1CC[C@H]1[C@@H]2C[C@@H](O)[C@]2(C)[C@@H](C3=CC(=O)OC3)CC[C@]12O,1.99% [at 54.9 µM],–
CCN1C[C@@]2(COC)CC[C@H](O)[C@@]34[C@@H]2C[C@@H]([C@@H]13)[C@]1(O)C[C@@H](OC)C2C[C@H]4[C@H]1[C@H]2OC(C)=O,-7.7% [at 54.9 µM],–
CN1[C@@H](C[C@@H](O)c2ccccc2)CCC[C@@H]1C[C@H](O)c1ccccc1,4.99% [at 54.9 µM],–
C[C@]12CCC3C(CC[C@H]4C[C@@H](O)CC[C@]34C)[C@@H]1CCC2=O (stereo not given in full),-4.39%,–
C=C1[C@@H]2C[C@@]3([C@H]1O)[C@H]1C[C@@H]4[C@@]5(C)CC[C@H](O)[C@]4([C@H]1N(CC)C5)[C@H]3C[C@H]2O,-2.29% [at 54.9 µM],–
CCN(CC)C(=O)N[C@@H]1C[C@H]2c3cccc4[nH]cc(c34)C[C@@H]2N(C)C1,–,inactive
COC(=O)NC(=S)Nc1ccccc1NC(=S)NC(=O)OC,-12%,–
N#CC(O[C@@H]1OC(COC2OC(CO)C(O)C(O)[C@@H]2O)C(O)C(O)C1O)c1ccccc1 (stereo not given in full),-7%,–
CN1C(=O)CCS(=O)(=O)[C@@H]1c1ccc(Cl)cc1,-0.459% [at 54.9 µM],–
C[C@@]12CCC(O)C[C@H]1CCC1C2CC[C@]2(C)C(=O)CCC12 (stereo not given in full),-17.3%,–
CCN1C[C@@]2(C)CC[C@@H](OC)[C@@]34C2C(O)[C@@]2(OCO[C@]25CC(OC)C2C[C@@]3(O)C5C2O)C14 (stereo not given in full),-2.9%,–
C[C@H]1C2Cc3ccc(O)cc3[C@]1(C)CCN2CC1CC1,-10.2%,–
CN1C2CC(OC(=O)C(CO)c3ccccc3)CC1C(O)C2 (stereo not given),-6.5%,–
Cc1ccccc1-c1cncnc1NCCc1cnc[nH]1,-10.4%,–
CC1=C2[C@@H]3OC(=O)[C@@H](C)[C@@H]3CC[C@]2(C)C=CC1=O,13.4% [at 54.9 µM],–
CC1=NCCc2c1[nH]c1cc(O)ccc21,"-808% [at 54.9 µM, above what the read-out allows, likely interference]",–
